From PubChem BioAssay AID652001 (The Scripps Research Institute Molecular Screening Center, 2013) come the findings set out here.

The target in this assay is Acyl-protein thioesterase 2 (Homo sapiens) (UniProt O95372). As to the kind of experiment: LYPLA2 enzyme kinetics with inhibitors – biochemical, substrate-based fluorescence, Ki, Km, Vmax, late-stage follow-up (AID 652001). Conditions: recombinant LYPLA2, resorufin acetate hydrolysis fluorescence, measured here: LYPLA2 (no test compound); Km: enzyme Km; Vmax: enzyme Vmax.
Chain of Acyl-protein thioesterase 2 (Homo sapiens) (O95372 whole entry, looked up): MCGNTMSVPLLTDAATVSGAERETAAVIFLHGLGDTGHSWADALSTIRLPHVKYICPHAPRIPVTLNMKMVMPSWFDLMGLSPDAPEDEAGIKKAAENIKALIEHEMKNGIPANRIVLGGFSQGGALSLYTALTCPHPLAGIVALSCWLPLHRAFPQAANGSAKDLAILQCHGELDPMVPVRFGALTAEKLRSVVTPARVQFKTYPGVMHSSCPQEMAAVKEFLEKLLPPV

In the case of `COc1ccc(N2CCN(C(=O)c3cc4c(s3)-c3ccccc3S(=O)(=O)C4)CC2)cc1`, the Km was determined as 24.4 µM and the Vmax is 13.8 nM.

The Km is the substrate concentration at which the rate is half of its maximum.
